Screens: PubChem BioAssay, University of Kansas High Throughput Screening Laboratory
mHTT-CaM PPI inh = mHTT-calmodulin interaction abrogation; AlphaScreen His-mHTT/GST-CaM binding, luminescence; inhibition, % at 15 µM; 190,000 tested, 3.6% active; AID 1671202; P42858
Target sequence (P42858 whole entry, looked up, change not shown): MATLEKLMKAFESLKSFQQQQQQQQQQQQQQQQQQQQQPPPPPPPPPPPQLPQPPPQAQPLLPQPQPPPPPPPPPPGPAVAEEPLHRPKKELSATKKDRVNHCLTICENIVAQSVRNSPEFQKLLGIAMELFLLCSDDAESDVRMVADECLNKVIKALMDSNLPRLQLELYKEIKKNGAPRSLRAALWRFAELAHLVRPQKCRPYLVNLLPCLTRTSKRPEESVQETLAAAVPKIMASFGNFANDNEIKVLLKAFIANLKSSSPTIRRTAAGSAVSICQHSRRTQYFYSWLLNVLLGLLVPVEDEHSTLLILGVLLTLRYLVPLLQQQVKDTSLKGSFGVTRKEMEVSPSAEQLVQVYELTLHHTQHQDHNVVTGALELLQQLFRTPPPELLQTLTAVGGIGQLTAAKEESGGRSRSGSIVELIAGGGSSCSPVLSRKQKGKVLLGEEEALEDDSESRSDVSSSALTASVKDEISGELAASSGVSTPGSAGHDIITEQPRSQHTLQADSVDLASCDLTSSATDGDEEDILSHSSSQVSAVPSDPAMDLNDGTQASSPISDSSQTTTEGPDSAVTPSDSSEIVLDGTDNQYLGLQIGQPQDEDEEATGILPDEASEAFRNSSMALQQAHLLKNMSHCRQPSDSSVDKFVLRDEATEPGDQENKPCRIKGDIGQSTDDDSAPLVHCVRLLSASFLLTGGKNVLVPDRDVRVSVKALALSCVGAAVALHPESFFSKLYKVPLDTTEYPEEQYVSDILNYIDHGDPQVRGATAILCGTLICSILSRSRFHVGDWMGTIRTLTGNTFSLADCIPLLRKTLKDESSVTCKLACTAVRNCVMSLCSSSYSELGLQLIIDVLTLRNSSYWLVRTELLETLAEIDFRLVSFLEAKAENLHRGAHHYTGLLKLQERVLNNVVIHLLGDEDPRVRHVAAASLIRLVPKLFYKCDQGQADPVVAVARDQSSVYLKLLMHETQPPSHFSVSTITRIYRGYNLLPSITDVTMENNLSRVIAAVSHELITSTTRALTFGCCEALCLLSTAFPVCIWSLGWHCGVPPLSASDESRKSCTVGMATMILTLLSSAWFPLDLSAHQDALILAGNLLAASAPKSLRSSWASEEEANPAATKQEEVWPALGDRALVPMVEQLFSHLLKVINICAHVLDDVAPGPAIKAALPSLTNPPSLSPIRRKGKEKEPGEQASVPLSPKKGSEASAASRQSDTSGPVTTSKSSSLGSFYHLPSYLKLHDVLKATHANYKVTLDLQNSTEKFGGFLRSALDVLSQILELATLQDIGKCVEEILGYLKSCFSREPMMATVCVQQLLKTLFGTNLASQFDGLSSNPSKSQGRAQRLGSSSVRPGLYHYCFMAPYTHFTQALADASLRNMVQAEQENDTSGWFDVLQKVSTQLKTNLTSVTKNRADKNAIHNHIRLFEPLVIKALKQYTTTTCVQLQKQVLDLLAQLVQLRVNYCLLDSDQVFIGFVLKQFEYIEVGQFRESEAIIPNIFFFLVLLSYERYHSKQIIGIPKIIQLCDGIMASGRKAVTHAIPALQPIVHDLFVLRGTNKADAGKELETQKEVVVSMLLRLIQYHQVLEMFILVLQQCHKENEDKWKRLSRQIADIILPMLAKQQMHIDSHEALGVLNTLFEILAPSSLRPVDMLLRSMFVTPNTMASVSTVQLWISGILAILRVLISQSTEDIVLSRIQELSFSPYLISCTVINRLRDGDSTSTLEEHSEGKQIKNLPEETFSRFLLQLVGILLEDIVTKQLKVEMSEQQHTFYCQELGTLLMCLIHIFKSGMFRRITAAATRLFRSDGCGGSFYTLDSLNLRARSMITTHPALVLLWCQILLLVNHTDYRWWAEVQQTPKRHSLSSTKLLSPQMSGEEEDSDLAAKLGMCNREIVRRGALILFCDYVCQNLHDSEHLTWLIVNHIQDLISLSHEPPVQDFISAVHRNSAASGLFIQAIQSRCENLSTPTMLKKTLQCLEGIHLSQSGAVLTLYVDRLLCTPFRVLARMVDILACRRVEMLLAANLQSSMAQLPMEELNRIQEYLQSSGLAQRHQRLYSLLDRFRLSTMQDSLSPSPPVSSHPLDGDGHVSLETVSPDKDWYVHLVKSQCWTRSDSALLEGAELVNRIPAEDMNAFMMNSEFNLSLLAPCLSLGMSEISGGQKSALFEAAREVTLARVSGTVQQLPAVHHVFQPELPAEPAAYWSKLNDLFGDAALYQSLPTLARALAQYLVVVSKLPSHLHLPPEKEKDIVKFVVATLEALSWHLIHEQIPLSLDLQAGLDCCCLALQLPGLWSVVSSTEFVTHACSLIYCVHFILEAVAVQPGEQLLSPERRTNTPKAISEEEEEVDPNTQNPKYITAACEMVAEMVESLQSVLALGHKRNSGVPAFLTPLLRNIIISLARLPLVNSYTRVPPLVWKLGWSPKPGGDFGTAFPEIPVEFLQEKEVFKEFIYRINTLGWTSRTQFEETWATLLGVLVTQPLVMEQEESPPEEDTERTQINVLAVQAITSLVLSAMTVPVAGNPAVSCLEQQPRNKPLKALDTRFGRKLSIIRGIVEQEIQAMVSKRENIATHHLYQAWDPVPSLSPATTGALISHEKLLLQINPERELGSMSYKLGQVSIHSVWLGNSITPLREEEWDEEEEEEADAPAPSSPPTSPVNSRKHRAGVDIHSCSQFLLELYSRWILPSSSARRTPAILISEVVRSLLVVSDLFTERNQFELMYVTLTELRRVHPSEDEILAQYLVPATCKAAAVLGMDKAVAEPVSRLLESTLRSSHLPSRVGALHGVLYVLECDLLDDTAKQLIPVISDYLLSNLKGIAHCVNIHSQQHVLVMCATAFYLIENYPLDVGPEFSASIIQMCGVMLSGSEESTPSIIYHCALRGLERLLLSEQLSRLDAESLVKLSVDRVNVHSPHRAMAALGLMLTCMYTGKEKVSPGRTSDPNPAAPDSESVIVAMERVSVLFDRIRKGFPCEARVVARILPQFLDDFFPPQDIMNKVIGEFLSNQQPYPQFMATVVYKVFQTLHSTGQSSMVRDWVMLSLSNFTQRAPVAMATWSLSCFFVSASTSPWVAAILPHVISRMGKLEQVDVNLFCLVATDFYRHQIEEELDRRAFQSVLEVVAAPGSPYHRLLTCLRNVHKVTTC
Pf apPOL inh = Pf-apPOL DNA polymerase inhibition | inhibition, % at 10 µM | Recombinant Pf-apPOL, molecular beacon fluorescence, 1.5 h | AID 1794808 | 210,000 tested, 0.25% active
A number is an active result; 0 = inactive; - = no result given; + = active, no number. An excerpt weighted towards active compounds, which were near 3.6% of everything screened. Rule as the data show it: active = inhibition above about 50%; inactive = the rest.

SMILES	mHTT-CaM PPI inh	Pf apPOL inh
c1cnc2c(c1)ccc1cccnc12	-	0
O=C(NCc1ccco1)c1cnn2c(C(F)(F)F)cc(-c3ccc(Br)cc3)nc12	0	0
COc1ccc(C(=O)Nc2cccc(SC)c2)cc1	0	0
Cc1ccc(O)c(C2=NCCNC(C(F)(F)C(F)F)=C2)c1	0	59
CCN(CC)CCn1c(-c2ccccc2)csc1=Nc1ccccc1	0	0
O=C(CN1C(=O)C(c2ccc(F)cc2)=NC12CCCCC2)Nc1ccc(F)cc1	0	0
O=C(c1ccc(Cn2c(=O)[nH]c3ccccc3c2=O)cc1)N1CCc2ccccc2C1	60	0
O=S1(=O)c2ccc(N3CCCC3)cc2Oc2ccccc2CN1Cc1cn(Cc2ccc(Cl)cc2)nn1	0	0
CC(C)CNC(=O)c1cnn(-c2ccc(Cl)cc2)c1C(C)C	0	0
CCCSc1nnc2c(n1)OC(c1ccco1)Nc1ccccc1-2 (stereo not drawn)	0	0
COc1ccc(C(=O)NCCc2nc3ccccc3n2Cc2ccccc2F)cc1OC	0	0
COc1ccc(N=c2oc3c(C)ncc(CO)c3cc2C(=O)Nc2ccccc2)c(OC)c1	0	0
O=[N+]([O-])CC(c1ccc2c(c1)OCO2)c1c[nH]c2ccccc12 (stereo not drawn)	0	0
Cc1ccc(C)c(N2CCC(C(=O)Nc3cccc(Cl)c3)C2=O)c1 (stereo not drawn)	0	0
COc1ccc(C(=O)Oc2cc(C)[nH]c(=O)c2[N+](=O)[O-])c(OC)c1	55.8	0
CC(C)(C)CC(=O)N1CCc2nc(-c3ccc(Cl)cc3)ncc2C1	0	0
O=c1nc(/C=C/c2ccc(-c3ccc(Br)cc3)o2)cc(C(F)(F)F)[nH]1	99	0
COc1ncc(-c2ccc(N3C(c4ccsc4)=Cc4ccc(F)cc4C3CC(=O)c3ccco3)cc2)cn1 (stereo not drawn)	0	0
O=C(c1cc2sccc2n1Cc1ccccc1F)N1CCOCC1	0	0
CC(C)C(=O)N1CCc2c(nc3cc(-c4ccccc4Cl)[nH]n3c2=O)C1	0	0
O=C(CCc1ccccc1)N1N=C(c2ccc(Cl)cc2)CC1(O)C(F)(F)F (stereo not drawn)	0	0
COc1ccc(Cl)cc1S(=O)(=O)N1CCCC(C)(C(=O)NCc2ccccc2)C1 (stereo not drawn)	95	0
O=C(NCc1cccc(Cl)c1)C1=C2CCCN2c2ccc(F)cc2S1(=O)=O	0	0
CCOc1c(Br)cc(/C=C2\C(=O)NN(c3ccc(F)c(Cl)c3)C2=O)cc1OC	81	0
COc1ccccc1C1CC(c2cc(F)ccc2O)=NN1 (stereo not drawn)	0	0
SMILES	mHTT-CaM PPI inh	Pf apPOL inh
Oc1ccccc1-c1cc(-c2cccc(Br)c2)n[nH]1	96.1	0
COc1ccc(NC2=C(C)C(=O)CC2)cc1	0	0
Cc1ccnc(N2CCC(C(=O)NCCN3CCC(Cc4ccccc4)CC3)CC2)n1	0	0
CC1=NN(c2ccc(Br)cc2)C(=O)/C1=C/c1ccc(-c2ccc3c(c2)C(=O)NC3=O)o1	0	0
CC(C)c1noc(-c2cccnc2N2CCCN(C(=O)Cc3ccccc3Cl)CC2)n1	0	0
CN(C)c1nc2cc(C(=O)N3CCCC3)sc2n1-c1ccccc1	50	0
CCOC(=O)Oc1cc2sc(=O)oc2cc1Br	0	0
Cc1ccc(C2CC(c3ccccc3)=NN2C(=O)CN2CCC(C(N)=O)CC2)cc1 (stereo not drawn)	80	0
COc1ccccc1NC(=O)c1c(NCc2ccc(OC)c(OC)c2)sc2c1CCC2	0	0
Cc1[nH]c2ccccc2c1/C=N\Nc1nc2ccccc2[nH]1	+	-
COc1ccc(-c2c(C#N)c(N)nc3sc(C(=O)c4ccc(C)cc4)c(N)c23)cc1	0	0
CCc1ccc(C(=O)CSc2nnnn2C)cc1	0	0
O=C1COc2cc(Cl)ccc2N1	0	-
CCc1ccc(NC(=O)CN2CCc3ccccc3C2C(=O)N2CCCCC2)cc1 (stereo not drawn)	0	0
Cc1nnc(SCC(=O)c2ccc(Cl)cc2)n1-c1ccc2c(c1)OCCO2	-	0
CCC(C)NC(=O)C1CC(c2ccc(F)c(C)c2)CN(C(=O)c2ccccc2)C1 (stereo not drawn)	96	0
O=C1N=c2ccc(F)cc2=C1c1sc(Nc2ccc(F)cc2)nc1O	0	0
CCOc1ccccc1NC(=O)CC1Nc2cc(C)c(C)cc2NC1=O (stereo not drawn)	0	0
COc1cccc(C(=O)Nc2ccc([N+](=O)[O-])c(NC(=O)c3cccc(OC)c3)c2)c1	0	0
O=C(COc1ccc(Cl)cc1)Nc1nnc(Cc2cccs2)o1	78	0
Cc1nc(-c2ccc(-c3noc(-c4ccccc4C)n3)cc2)cs1	0	0
COc1cccc(NC(=O)N2CCN(c3ccc(Nc4cc(C)ccn4)nn3)CC2)c1	99.0	0
O=C(COc1ccc(Cl)cc1)Nc1ccc2c(c1)CCCN2C(=O)c1ccco1	0	0
Cc1cccc(NCC(O)Cn2c(C)c(C)c3ccccc32)c1 (stereo not drawn)	91.0	0
COc1ccccc1NC(=O)N1CCN(C2=CC3=NC(C)CN3C=N2)CC1 (stereo not drawn)	0	0
SMILES	mHTT-CaM PPI inh	Pf apPOL inh
CCN(CC)c1ccc(Nc2nc(-c3ccc(Cl)c(Cl)c3)cs2)cc1	97	0
O=[N+]([O-])c1ccc(NS(=O)(=O)c2ccccc2)c(NS(=O)(=O)c2ccccc2)c1	0	0
CCc1cccc(C)c1-n1nnnc1C(C)(C)Nc1ccccc1	0	0
CCCCC(=O)NC(c1ccc([N+](=O)[O-])cc1)c1ccc2cccnc2c1O (stereo not drawn)	100	0
Cc1cccc(COC[C@H](Cc2ccccc2)N2CCN(C(=O)c3cc(Cl)cc(Cl)c3)CCC2=O)c1	0	0
COc1ccc(S(=O)(=O)Nc2cc(OC)c(NC(=O)c3ccccc3)cc2OC)cc1	0	0
O=C(Nc1cccc(N=Cc2cc(Cl)cc([N+](=O)[O-])c2O)c1)c1ccco1	68	0
c1ccc(C(CCNCc2ccc3c(c2)OCO3)c2ccco2)cc1 (stereo not drawn)	0	0
Brc1c(-c2ccccc2)nc2n1-c1ccccc1C2	0	0
Cn1cc(CC(=O)NCc2cccc(F)c2)c2cccnc21	0	0
CC(C)CN(CC(C)C)S(=O)(=O)c1ccc(C(=O)Nc2nc(-c3ccccn3)cs2)cc1	52.0	0
O=[N+]([O-])c1ccc(Sc2cccc3cccnc23)c2ncccc12	0	0
CC(C)(C)c1ccc(O)c(C(C)(C)C)c1O	98	0
CCN1C(=O)C2(SCCN2C(=O)C2CCCC2)c2cc(F)ccc21 (stereo not drawn)	55	0
CCSc1nnc(NC(=O)c2ccc(N3CCCC3)nn2)s1	0	0
CCOc1ccc(/C=C(\C#N)c2nc3ccc(C)cc3[nH]2)cc1	0	0
Cc1cccc(NC(=O)C2CCCN(c3cnn(Cc4ccccc4)c(=O)c3)C2)c1 (stereo not drawn)	0	0
O=C(C(Cc1ccccc1)N1C(=O)c2ccccc2C1=O)N1CCN(CCO)CC1 (stereo not drawn)	0	0
CC(O)Cn1c2ccccc2c2cc(Cl)ccc21 (stereo not drawn)	0	0
O=C(c1cccnc1-c1nc2ccccc2s1)N1CCN(c2ccccc2F)CC1	0	0
COc1cccc(CNC(=O)c2nc(-c3ccc(C)cc3)n3c2CCCCC3)c1	74	0
OCCN1CCN(C(c2cccs2)c2ccc3cccnc3c2O)CC1 (stereo not drawn)	100	96
